M1 ag = agonists of human M1 muscarinic receptor. P11229. CHO-K1 hM1, Fluo-8 calcium fluorescence, agonist mode; 0% DMSO, 100% acetylcholine EC100. activation, % at 3 µM. 360,000 compounds, 0.33% hits. AID 588814;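 active means activation above the run's mean compound activation plus 3 SD, cut at about 16% in these data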;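 further: peak over basal fluorescence ratio within a 140 s kinetic read after compound addition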
Target sequence (P11229 whole entry, looked up): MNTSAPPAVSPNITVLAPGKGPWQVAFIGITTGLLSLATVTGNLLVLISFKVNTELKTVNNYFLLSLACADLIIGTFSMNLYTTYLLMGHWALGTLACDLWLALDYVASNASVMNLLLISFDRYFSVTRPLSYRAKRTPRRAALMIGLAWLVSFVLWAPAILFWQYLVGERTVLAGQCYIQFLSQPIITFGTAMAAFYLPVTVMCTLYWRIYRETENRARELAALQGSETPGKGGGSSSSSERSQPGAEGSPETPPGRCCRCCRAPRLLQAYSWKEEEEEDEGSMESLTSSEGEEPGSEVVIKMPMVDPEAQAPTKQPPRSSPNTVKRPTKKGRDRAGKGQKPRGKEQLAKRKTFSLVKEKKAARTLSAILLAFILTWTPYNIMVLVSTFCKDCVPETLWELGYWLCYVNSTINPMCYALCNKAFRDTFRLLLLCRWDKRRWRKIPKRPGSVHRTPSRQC
CHO-K1 Ca antag = M1 antagonist counterscreen hit in parental CHO-K1 cells | 360,000 compounds, 0.6% hits | inhibition, % at 3 µM | ATP-induced calcium, Fluo-8 fluorescence;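 active means inhibition above a per-plate cutoff, the plate's mean sample inhibition plus 3 SD, cut at about 24% in these data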
M1 antag = antagonists of human M1 muscarinic receptor; P11229; 360,000 compounds, 1.3% hits; inhibition, % at 3 µM; CHO-K1 hM1, Fluo-8 calcium fluorescence, ACh EC80 antagonist; AID 588852;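 active means percent inhibition above its own plate's cutoff, namely the mean of that plate's compound wells plus 3 SD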;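 further: peak over basal fluorescence ratio during 140 s after agonist addition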
CHO-K1 Ca PAM = counter-screen for M1 PAMs: effect in parental CHO-K1 cells; activation, % at 3 µM; ATP EC20, Fluo-8 calcium fluorescence; 0% at ATP EC20, 100% at ATP max; 360,000 compounds, 0.02% hits;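 active means activation above the run cutoff, the mean activation of all test compounds plus 3 SD, cut at about 40% in these data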;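 further: peak over basal fluorescence ratio in a 140 s read after ATP addition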
M1 PAM = positive allosteric modulators of human M1 muscarinic receptor; CHO-K1 hM1, Fluo-8 calcium fluorescence, ACh EC20; 0% = ACh EC20, 100% = maximal ACh; activation, % at 3 µM; 360,000 compounds, 0.088% hits; AID 588819; in the data active means activation above about 19%, passing the limit was not always enough
CHO-K1 Ca ag = M1 agonist counterscreen hit in parental CHO-K1 cells; Fluo-8 calcium fluorescence; scaled to maximal ATP response, vehicle zero; activation, % at 3 µM; 360,000 compounds, 0.48% hits; in the data active means activation above about 15%;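 further: untransfected CHO-K1 host cells lacking M1 receptor as counterscreen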
A number is an active result; 0 = inactive; - = no result given. Only some compounds are listed: those with a hit (about 2.4% of all), similar ones and a draw of the others.

SMILES	M1 ag	CHO-K1 Ca antag	M1 antag	CHO-K1 Ca PAM	M1 PAM	CHO-K1 Ca ag
CCOC(=O)C1CCCN(C(=O)CNC(=O)c2nn(-c3ccc(OC)c(Cl)c3)c(=O)c3ccccc23)C1 (stereo not drawn)	18	0	0	0	0	0
CC(C)=CCC[C@H](C)C[C@@H]1Cc2[nH][nH]c(=O)c2[C@H](c2ccc(Cl)cc2)O1	-	0	-	0	-	0
Cc1ccc(C#CC[N+](C)(C)CC#Cc2ccccc2)cc1	0	0	30	0	0	0
O=C(CSc1nnc(NC(=O)c2ccccc2F)s1)NCC1CCCO1 (stereo not drawn)	0	0	0	0	0	0
Cc1ccc(N2C(=O)c3cccc(Oc4ccc(Cl)cc4)c3C2=O)c(C)c1	0	0	0	0	0	0
CCOc1nc(NC2CCCC2)nc(N2CCC(C)CC2)n1	0	0	0	0	0	0
O=C(Nc1cc2c3c(c1)CC(=O)N3CCC2)C1CC1	0	0	0	0	0	0
COc1ccc2c(COC(=O)c3cccc(S(=O)(=O)NCC(C)C)c3)cc(=O)oc2c1	0	0	38	0	0	17
O=C1NC[C@@H](c2ccccc2)OC(=O)[C@H](Cc2ccc(F)cc2)C/C=C\C[C@H]1CC(=O)N(CCO)Cc1ccccc1	0	0	0	0	0	0
CC(=O)Cn1ncc(N(C)Cc2ccccc2)c(Cl)c1=O	0	0	0	0	0	0
CCCCC1Cc2[nH]c(=S)[nH]c(=O)c2C(C(C)C)O1 (stereo not drawn)	-	0	-	0	-	0
CCOc1ccc(NS(=O)(=O)c2ccc(C(=O)N3CCCCC3)cc2)cc1	23	0	0	0	0	19
Cc1ccc(NC(=S)NCCSc2ccc(Cl)cc2)cc1	0	0	55.9	0	0	0
CCCCCCCCCn1ccc(=N)cc1	0	0	39.9	0	0	0
CCN(CC)CCC(=O)N1c2ccccc2Sc2ccc(NC(=O)OC)cc21	0	0	0	0	0	0
COc1ccccc1C(CNC(=O)COc1cc(C)ccc1Cl)N1CCCC1 (stereo not drawn)	0	0	62	0	0	0
CC(C)Cc1ccc(C(C)C(=O)Nc2ccccc2O)cc1 (stereo not drawn)	35.5	45.8	69.1	0	0	38.2
COc1ccccc1-c1ccc2nnc(SC)n2n1	0	0	0	0	0	0
O=C1C2=C(C(c3ccccc3)=NCCN2)C(c2cccc([N+](=O)[O-])c2)N1c1ccccc1 (stereo not drawn)	0	0	0	0	0	0
Cc1ccc(NC(=O)COC(=O)Cc2ccccc2)cc1S(=O)(=O)N1CCOCC1	0	0	0	0	0	0
O=C(C[C@H]1C/C=C\C[C@H](Cc2ccc(F)cc2)C(=O)O[C@@H](c2ccccc2)CNC1=O)N[C@H](CO)Cc1ccccc1	37	0	0	0	0	0
CCCCNC(=O)c1ccc2nc(CC)c(N(CC)CCN(C)C)n2c1	0	0	0	0	0	0
CC(C)(C)c1ccc(C(=O)N2CCC2(C)C(=O)NCc2ccc3c(c2)OCO3)cc1 (stereo not drawn)	0	0	0	0	0	0
COc1ccc(CCNC(=O)C2CC2)cc1	0	28	0	0	0	0
CSc1cccc(NC(=S)N(CCCN2CCCC2)Cc2cccn2Cc2ccc(Cl)cc2)c1	0	0	0	0	0	0
SMILES	M1 ag	CHO-K1 Ca antag	M1 antag	CHO-K1 Ca PAM	M1 PAM	CHO-K1 Ca ag
Nc1ccc(C(=O)CC(=O)Nc2ccc(Cl)cc2)cc1	0	0	0	0	0	0
O=S(CC(O)(c1ccccc1)c1ccccc1)CC(O)(c1ccccc1)c1ccccc1	0	0	0	0	0	0
COc1cccc(C(c2nnnn2C(C)(C)C)N2CCN(C/C=C/c3ccccc3)CC2)c1OC (stereo not drawn)	0	0	42	0	0	0
COc1ccc(NC(=O)c2cccc(S(=O)(=O)Nc3ccc(Br)cc3)c2)cn1	0	0	0	0	0	16
CCOc1cc(/C=C(\C#N)C(=O)NCc2cccnc2)ccc1O	0	32	0	0	0	0
CCOC(=O)N1CCN(C(=O)c2ccc3c(=O)n(CCC4=CCCCC4)c(=O)[nH]c3c2)CC1	0	0	66.2	0	0	0
COc1ccc([C@H]2C[C@@H](O)[C@H](n3cc(COC(=O)c4ccccc4)nn3)CN2CC2CCCCC2)cc1	0	0	0	0	0	0
Cc1ccc(C(C)NC(=O)c2ccncc2)c(C)c1 (stereo not drawn)	0	0	0	0	0	0
O=C(CSc1n[nH]c(=O)n1C1CC1)Nc1ccccc1	0	0	0	0	0	0
Cc1ccccc1CN1CCN(CC2CC3C=CC2C3)CC1 (stereo not drawn)	0	0	54	0	0	0
CC(CN1CCCCC1)OC(=O)C(C)(c1ccccc1)c1ccccc1 (stereo not drawn)	0	0	89	0	0	0
COc1ccc(-c2cc3c(c4c2ccn4C)C2CCC3C2)cc1F (stereo not drawn)	0	24	0	0	0	0
CCOC(=O)c1csc(-c2snnc2C)n1	0	0	0	0	0	17
CC1CCCC(NC(=O)COC(=O)/C=C/c2ccc(S(=O)(=O)N3CCOCC3)cc2)C1C (stereo not drawn)	0	0	0	0	0	19
CN1CCN(C(=O)c2ccc(-c3ccc(F)c(F)c3)c3ccoc23)CC1	0	0	0	0	0	0
O=C(CN1CCN(Cc2ccccc2Cl)CC1)N/N=C/C=C/c1ccccc1[N+](=O)[O-]	0	27.3	0	0	0	0
Cc1c(Cl)cccc1NC(=S)N1CCN(Cc2ccccc2)CC1	19	0	0	0	0	0
COc1cc2c(cc1CNC[C@H]1O[C@@H](n3ccc(N)nc3=O)[C@H](O)[C@@H]1O)OCO2	0	0	0	0	0	0
O=C1NC(Cc2ccccc2)c2nc3cc(F)c(F)cc3c(=O)n2-c2cc3ccccc3cc21 (stereo not drawn)	0	0	0	0	0	0
CCC(CC)C(=O)N(C)c1c(C)nc2c(OCc3ccc(OC(F)F)cc3)cccn12	0	0	0	0	0	0
O=C(O)c1cccc(Sc2cc(Cl)ccc2C(=O)O)c1	0	0	0	0	0	0
COc1ccc(CN2CCC(CO)(Cc3cccc(C(F)(F)F)c3)CC2)cc1Cn1cccn1	0	0	23.4	0	0	0
Cc1cc(OCC(=O)Nc2ccncc2)cc(C)c1Br	0	25.2	0	0	0	0
COc1ccccc1CN(C)C(=O)c1cccc(S(=O)(=O)N2CCc3ccccc3C2)c1	0	0	0	0	0	0

Assay outcomes as filed in PubChem BioAssay.
